Shown are actives, neighbours in structure and some others; about 21% of the full set was active somewhere.
Cycloheximide cs = Cycloheximide Counterscreen for Small Molecule Inhibitors of Shiga Toxin | cell reporter, cycloheximide protein synthesis inhibition counterscreen | max response, % | actives 12% (n = 300,000); in the data active means max response mostly above about 13%, no sharp cut-off; inactive means mostly below about 14%; further: read at 38.3 µM for the half of the compounds with a filed dose; 0% is about no effect
Pf growth 48h = Primary qHTS for delayed death inhibitors of the malarial parasite plastid, 48 hour incubation. P. falciparum luciferase growth in erythrocytes, 48 h. Potency, µM (series often up to 28.7 µM), inactives show top-dose activity change, negative = inhibition, usual class: inhibitors. actives 5.9% (n = 310,000). AID 504832, 2011; further: potency means the concentration at half of the fitted maximal effect; on the % scale 0 is the no-effect control and ±100 the full control effect
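Luciferase-expressing P. falciparum in infected erythrocytes (2% hematocrit, 0.1% parasitemia final) in RPMI 1640/0.5% Albumax were exposed to compound for 48 hours at 37 C, 5% CO2; growth read as luminescence.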
Pf growth 96h = Primary qHTS for delayed death inhibitors of the malarial parasite plastid, 96 hour incubation; Potency, µM (highest dose often 28.7 µM), for the others: at the top dose activity change, negative = inhibition, actives largely listed as inhibitors; P. falciparum luciferase reporter growth, 96 h; actives 6.9% (n = 320,000); further: potency means the concentration at half of the fitted maximal effect; on the % scale 0 is the no-effect control and ±100 the full control effect
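Cell-based qHTS: luciferase-tagged P. falciparum in erythrocytes (2% hematocrit, 0.05% parasitemia final) incubated with compounds for 96 hours, 37 C, 5% CO2; luciferase detection reagent then added and luminescence measured.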
NS1 inh = qHTS Assay for Inhibitors of Influenza NS1 Protein Function. Potency, µM (series often up to 46.1 µM), for the others: at the top dose activity, positive = more growth. actives 0.4% (n = 270,000); calls by dose curve; further: potency means the concentration at half of the fitted maximal effect; actives are rising curves; nearly all actives have a fitted effect of over 50% in size
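Recovery from NS1-induced slow growth read by OD600 in budding yeast switched to galactose assay medium (pH 6.0, -URA) at 1:100 dilution. Compound 23 nl per well; the matching strain lacking NS1 serves as control.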
Shiga inhibitor = A qHTS for Small Molecule Inhibitors of Shiga Toxin. Vero cells, Shiga toxin protein synthesis inhibition reporter. inhibition, % at 38.7 µM. actives 9.2% (n = 290,000). AID 2315, 2010; in the data active means inhibition mostly above about 28%, no sharp cut-off; inactive means mostly below about 43%; further: 0% is about no effect
Starred values were filed as active, the others as inactive; i = inactive; u = inconclusive; x = no result given; + = active, no number; [ ] = remark or other dose. Unless noted, the call rests on the fitted dose curve; in most records, active means well fitted inhibition curve with a large enough effect; inconclusive means small, poorly fitted or top-dose-only effect, or another doubt; inactive means no such curve, though single readings can be large or run the other way.

SMILES	Cycloheximide cs	Pf growth 48h	Pf growth 96h	NS1 inh	Shiga inhibitor
CN(C)C1(CNC(=O)Nc2ccc(Cl)c(Cl)c2)CCCCC1	-7	-18%	u	2%	-9
CCc1nn2c(=O)c(S(=O)(=O)Nc3ccc(C(C)C)cc3)c(C)nc2s1	-1	-25%	-2%	13%	-6
CCOc1ccccc1NC(C)C(=O)Nc1cc(C(F)(F)F)ccc1N1CCOCC1 (centres undefined)	-1	0.59µM*	0.29µM*	9%	-8
COc1ccccc1N(C(=O)c1csnn1)C(C(=O)NC1CCCC1)c1ccccc1 (centres undefined)	-4	7%	6%	1%	-5
O=C(Nc1ccncc1)c1cc(-c2cccc(Br)c2)nc2ccccc12	x	0.93µM*	0.83µM*	x	x
Cc1ccc(-c2nn3c(C)nnc3s2)cc1NCc1c(F)cccc1Cl	-3	u	1%	-75%	-9
Cc1ccc(C=C2C(=O)c3ccccc3C2=O)s1	56*	x	12µM*	-50%	45*
CCN(CC)c1ccc(C=Nc2ccccc2C)c(O)c1	1	-7%	-6%	-1%	15
O=C(Nc1nc(-c2ccc(Br)cc2)cs1)c1cccnc1	-3	6%	15%	3%	-9
Cn1ccnc1SCC(=O)Nc1cccc2ccccc12	39*	13%	x	-3%	25
O=C(/C=C\Nc1ccc2c(c1)OCO2)c1cccs1	6.9*	25%	48%	-37%	66*
c1ccc(N2OCC3Cn4c(nc5ccccc54)C32)cc1 (centres undefined)	27*	103%	113%	-12%	42*
COc1ccc(CCNC(=O)C2CCN(S(C)(=O)=O)CC2)cc1	13	x	0%	6%	11
Cc1ccc(S(=O)(=O)NCCC(=O)N2CCC(C(N)=O)CC2)cc1C	x	-15%	-6%	x	x
O=C(CN1C2CCCC1CC(NC(=O)c1ccccc1)C2)Nc1nccs1 (centres undefined)	-2	u	9.3µM*	-2%	-8
COc1ccc2c(OC)cc(-c3ccccc3)nc2c1	-1	-7%	u	-9%	12
COc1cc(S(=O)(=O)N2CCC(c3nc4ccccc4s3)CC2)ccc1S(=O)(=O)N1CC(C)CC(C)C1 (centres undefined)	-1	u	21%	10%	-1
CN(C)S(=O)(=O)c1ccc(C(=O)NCCc2ccco2)cc1	25*	73%	74%	4%	63*
CCOC(=O)C1CCCN(c2c(C(=O)c3ccccc3)cnc3ccc(OC)cc23)C1 (centres undefined)	16	u	29%	-1%	-16
CC1CCC2C(=O)N(c3ccc(NC4CCN(Cc5ccccc5)CC4)c([N+](=O)[O-])c3)C(=O)C2C1 (centres undefined)	-1	12µM*	18%	x	20
CCOc1cc(/C=N/Nc2cccc(C(=O)O)c2)ccc1OCC(=O)N1CCCCC1	70*	294%	115%	-1%	126*
O=c1cc(O)nc(SCc2ccccc2)n1-c1ccc(F)cc1	-3	2.9µM*	u	12%	-7
CC(C)NOC(=O)c1ccc(Cl)cc1	46*	12%	u	x	21
CCCCCCC1(C)NC(c2ccc3c(c2)OCO3)=CC(c2cc(Br)ccc2O)N1 (centres undefined)	32	x	x	x	41
Cc1cccc(C(=O)OCC(=O)NCc2cccs2)c1	5	16%	17%	-7%	-5
SMILES	Cycloheximide cs	Pf growth 48h	Pf growth 96h	NS1 inh	Shiga inhibitor
C=CC1CN2CCC1CC2C(OC(=O)OCC)c1ccnc2ccc(OC)cc12 (centres undefined)	x	1.7µM*	0.76µM*	x	x
CC[C@@H]1CC=C[C@H]2[C@H]1C(=O)N(Cc1ccccc1)[C@H]2c1cc(C)ccc1F	-3	u	u	-67%	-3
O=C(Nc1ncccc1Cl)c1ccc2c(c1)OCCO2	32*	310%	20%	x	84*
CCOC(=O)C1(Cc2ccccc2Cl)CCN(Cc2csc(C(C)=O)c2)CC1	-2	u	u	-1%	-7
CC(C)C(=O)N1CCN(c2nc(-c3ccccc3)c3c(c2C#N)CCCC3)CC1	-5	x	8.3µM*	7%	-8
COc1cc2c(cc1O)CCN[C@@]21CS[C@H]2c3c(OC(C)=O)c(C)c4c(c3C(COC1=O)N1C2C2c3c(cc(C)c(OC)c3O)CC([C@@H]1O)N2C)OCO4 (some centres undefined)	x	0.0005µM*	2.1µM*	x	x
CC[C@@]12C(=O)N(c3cccc(F)c3)C(=O)N1[C@H](c1cccc(C)c1)[C@@H]1C(=O)N(Cc3ccccc3)C(=O)[C@@H]12	-2	u	u	9%	-4
O=C(N/N=C/c1ccc(O)c(O)c1O)/C(=C/c1ccc([N+](=O)[O-])cc1)NC(=O)c1ccccc1	-6	x	9.3µM*	-3%	-7
C=C[C@@H]1CN2CC[C@H]1C[C@H]2[C@H](O)c1ccnc2ccccc12	x	0.13µM*	0.054µM*	x	x
Cc1cc(=O)[nH]c(SCC(=O)Nc2nc3ccccc3s2)n1	9	79%	21%	x	22
CCCCCOC(=O)c1ccc(NC(=O)c2ccco2)cc1	36*	1.3µM*	3%	-82%	68*
CCN1C(=O)[C@H]2[C@@H](c3ccccc3)N3C(=O)N(c4cccc(F)c4)C(=O)[C@@]3(CC(C)C)[C@H]2C1=O	2	39%	11%	6%	-6
Cc1cc(NC(=O)C2CCCCC2)ccc1NC(=O)c1ccccc1Cl	-2	12%	-6%	-6%	-5
COc1cccc(-c2cc(C(=O)Nc3cccnc3)c3ccccc3n2)c1	12	3.7µM*	u	-24%	-9
COC(=O)CSc1nc2cc3c(cc2cc1C)OCO3	27*	25%	-9%	6%	55*
CC(=O)c1cccc(NC(=S)N2CCN(S(=O)(=O)c3ccc(F)cc3)CC2)c1	19*	u	u	21%	0
CN(C)c1ccc(NC(=O)CN2CCc3ccccc3C2)cc1	36*	66%	74%	5%	92*
Cn1ncc([N+](=O)[O-])c1C(=O)n1nnc2ccccc21	-2	22%	u	x	14
COC(=O)C1(CO)NC(c2ccc(C)cc2)C2C(=O)N(c3ccccc3)C(=O)C21 (centres undefined)	-2	-4%	-15%	15%	-4
CCN(CC)c1ccc(NC(=O)C2CC3CCC2C3)cc1 (centres undefined)	51*	29%	-5%	-20%	107*
O=C(NCC(=O)N(CC1CCCO1)C(C(=O)NC1CCCCC1)c1cccnc1)c1cccs1 (centres undefined)	4	-12%	-8%	x	-13
CCOC(=O)c1c(-c2ccccc2)csc1NC(=O)c1ccc(N2C(=O)CCC2=O)cc1	-3	42%	104%	16%	-11
COc1ccc(C(CNC(=O)c2ccc(NS(=O)(=O)c3ccc(F)cc3)cc2)N2CCOCC2)cc1 (centres undefined)	-5	u	u	-4%	2
O=C1[C@H]2[C@@H](c3ccc(Cl)cc3)N3C(=O)N(c4cccc(Cl)c4)C(=O)[C@@]3(Cc3ccccc3)[C@H]2C(=O)N1C1CCCCC1	x	2.1µM*	5.9µM*	x	x
O=[N+]([O-])c1ccc(Cl)c(/C=N/n2c(-c3cccnc3)n[nH]c2=S)c1	3	32%	78%	12%	13

Screens: PubChem BioAssay, National Center for Advancing Translational Sciences (NCATS)
